Experimental data from PubChem BioAssay AID1903 (Southern Research Specialized Biocontainment Screening …, 2009).
About 1,200 (0.39%) of roughly 310,000 compounds were called active. The rule behind the calls is not given here. The list is a sample of the results. Entries with a potency or affinity are not part of this list.

Biological target: Large T antigen (Simian virus 40) (UniProt P03070)
Assay: SV40 large T antigen inhibitors, biochemical (AID 1903)
Conditions: SV40 large T antigen ATPase/helicase inhibition assay; at 20 µM; active compounds read high

Chain of Large T antigen (Simian virus 40) (P03070 whole entry, looked up): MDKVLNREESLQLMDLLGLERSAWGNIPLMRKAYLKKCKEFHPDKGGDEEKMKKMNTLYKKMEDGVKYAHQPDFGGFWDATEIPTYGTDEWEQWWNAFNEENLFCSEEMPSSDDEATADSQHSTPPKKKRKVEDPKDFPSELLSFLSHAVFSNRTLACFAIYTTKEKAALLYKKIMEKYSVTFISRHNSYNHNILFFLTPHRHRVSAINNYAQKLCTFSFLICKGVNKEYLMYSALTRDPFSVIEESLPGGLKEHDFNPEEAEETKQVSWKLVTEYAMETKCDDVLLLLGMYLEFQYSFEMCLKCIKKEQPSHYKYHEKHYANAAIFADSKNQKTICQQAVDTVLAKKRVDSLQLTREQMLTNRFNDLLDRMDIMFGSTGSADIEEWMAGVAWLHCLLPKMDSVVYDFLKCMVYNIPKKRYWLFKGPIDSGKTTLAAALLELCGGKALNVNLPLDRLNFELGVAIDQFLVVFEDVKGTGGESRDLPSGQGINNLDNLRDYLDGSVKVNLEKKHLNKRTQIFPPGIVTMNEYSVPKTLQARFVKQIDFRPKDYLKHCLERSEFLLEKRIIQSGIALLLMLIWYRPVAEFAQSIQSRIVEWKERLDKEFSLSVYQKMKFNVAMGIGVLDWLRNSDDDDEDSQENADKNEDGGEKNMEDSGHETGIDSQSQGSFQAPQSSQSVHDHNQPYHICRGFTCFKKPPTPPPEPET

inhibition, inactive:
CC(C)C[C@H](NC(=O)Nc1cccc(Cl)c1)C(=O)O 10.3%
O=C(CN1CCOCC1)Nc1ccccc1Cl 8.91%
O=C(N/N=C/c1ccc(-c2cccc([N+](=O)[O-])c2)o1)c1ccccc1O 2.92%
NC(=O)N/N=C/c1ccc(-c2ccc([N+](=O)[O-])cc2)o1 12.1%
O=C(N/N=C/c1ccc(O)cc1O)C1CC1 33.4%
NC(N)=N/N=C/c1cc([N+](=O)[O-])ccc1O 9.25%
CCCCn1c(N)c(N(CC(C)C)C(=O)C2CCN(S(=O)(=O)c3ccc(Cl)cc3)CC2)c(=O)[nH]c1=O 11.5%
O=C(NCC1CCCCC1)c1cccnc1 11.1%
CCCC(=O)Nc1cc2c3c(c1)CC(=O)N3CCC2 8.54%
O=C(NCCO)C(=O)Nc1cc2c3c(c1)CC(=O)N3CCC2 7.7%
Nc1ccc(Nc2ccccc2)c(Cl)c1 19.8%
Cc1cc(C)cc(Nc2ccc(C(=O)O)cc2N)c1 23.9%
Cc1ccc(Nc2ccc(C(=O)O)cc2N)cc1 -4.88%
Cc1ccc(Nc2ccc(N)cc2S(=O)(=O)O)cc1 21.6%
CC(=O)c1c(NCCc2ccccc2)cc(C)oc1=O -0.81%
CCC(OC(=O)c1cccs1)C(=O)NCc1ccco1 (stereo not drawn) 8.42%
Cc1c(Cl)cccc1NC(=O)NC1CCCCC1 2.26%
CCc1cccc2c(C(=O)CSc3nncn3-c3ccccc3OC)c[nH]c12 2.74%
COc1cccc(-n2cc(C(=O)NCCCOC(C)C)c3ccccc3c2=O)c1 11.2%
O=C(/C=C/c1ccc(O)c(O)c1)OC(Cc1ccc(O)c(O)c1)C(=O)O (stereo not drawn) 4.28%
O=C(/C=C/c1ccc(O)c(O)c1)OCCc1ccccc1 37.9%
CN(CCCNS(=O)(=O)c1cccc2cccnc12)Cc1ccccc1 -0.29%
O=C(Cn1c(=O)n(Cc2ccco2)c(=O)c2c3c(sc21)CCCCC3)c1ccccc1 49.4%
O=C(Cn1c(=O)n(Cc2ccco2)c(=O)c2c3c(sc21)CCCCC3)Nc1ccccc1 51.6%
CN1C(=O)C(CC(=O)NC2CCCCC2)N(C)C1=O (stereo not drawn) -7.63%
CCOc1ccc(N=Cc2c(O)cc(C)oc2=O)cc1 18.6%
Cc1cccc(N=Cc2c(O)cc(C)oc2=O)c1 7.74%
NC(=O)CN1CCN(S(=O)(=O)c2ccc(Cl)cc2)CC1 4.21%
